Inconclusive results are not listed. Some structures have more than one record in an assay (separate samples or runs), and their calls can disagree. Activity calls are given as the source filed them. Unless noted, calls follow the shape of the full dose curve.
Columns and labels:
[1] = Nuclear factor erythroid 2-related factor 2/antioxidant responsive element (Nrf2/ARE) small molecule agonists: qHTS cell viability counter screen in human keratinocytes (AID 1919968; active = well fitted curve in the direction sought with a large enough effect in the repeat runs; an effect the other way counts as inactive or inconclusive; also: nearly all actives have a fitted effect of over 55% in size)
Outline: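 KeratinoSens cells (HaCaT keratinocytes stably carrying an ARE-luciferase reporter) were seeded at 1,500 cells/well and rested 5 h at 37 C/5% CO2. They were then exposed to compounds in DMSO for 23 h. Viability was read by CellTiter-Fluor fluorescence after 1 h.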

[2] = Nuclear factor erythroid 2-related factor 2/antioxidant responsive element (Nrf2/ARE) small molecule agonists: luciferase reporter gene qHTS assay in human keratinocytes (AID 1919969); also: nearly all actives have a fitted effect of over 35% in size; also: potency is read from the fitted curve at half-maximal effect
[3] = biological target: Gonadotropin-releasing hormone receptor (Homo sapiens) (UniProt P30968); assay: Human gonadotropin-releasing hormone receptor (GnRHR) small molecule agonists, calcium flux assay in GnRHR-HEK293 cells (AID 1920063); also: nearly all actives have a fitted effect of over 35% in size
Outline: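 HEK293 cells stably expressing human GnRHR were plated 18 h at 37 °C, loaded with calcium dye 1 h at 37 °C, then given compound in agonist mode; fluorescence (Ex/Em 480/540) read kinetically for 3 min at 1 s intervals.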

[4] = biological target: KiSS-1 receptor (Homo sapiens) (UniProt Q969F8); assay: Human kisspeptin (KISS1R) small molecule agonists, calcium flux assay in KISS1R-HEK293 cells (AID 1920064; active = well fitted curve in the direction sought with a large enough effect in the repeat runs; an effect the other way counts as inactive or inconclusive)
Outline: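 HEK293 cells stably expressing human KISS1R were plated 18 h at 37 °C, loaded with calcium dye for 1 h at 37 °C, then given compound by pin tool. Fluorescence (Ex/Em 480/540) was read kinetically for 3 min.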

[5] = G protein-coupled receptor (GPCR) small molecule agonists, calcium flux assay: HEK293 wild type cell line counter screen (AID 1920065)
Outline: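 Cells were plated and cultured 18 h at 37 C/5% CO2, then loaded with calcium dye for 1 h at 37 C. Compounds in DMSO were pin-transferred in agonist mode, and fluorescence (Ex/Em 480/540) was read kinetically for 3 min at 1 s intervals.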

[6] = p53 small molecule agonists, cell-based qHTS assay with human liver microsomes (AID 1963577);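 also: p53 response element beta-lactamase reporter cells with liver microsomes plus NADPH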
Outline: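 Metabolically competent format: test substances, human liver microsomes and NADPH (both 0.5 mg/mL final) incubated with p53RE-bla cells 16 h at 37 C. Beta-lactamase reporter signal then quantified by fluorescence.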

[7] = p53 small molecule agonists, cell-based qHTS assay with rat liver microsomes (AID 1963578)
Outline: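 Each plate received p53RE-bla cells, then compound, then rat liver microsomes and NADPH (both 0.5 mg/mL final). Plates were held 16 h at 37 C, and beta-lactamase activity was detected with LiveBLAzer over 2 h.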

[8] = p53 small molecule agonists, cell-based qHTS assay with human liver microsomes: qHTS cell viability counter screen (AID 1963579); also: nearly all actives have a fitted effect of over 45% in size
Outline: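 Tox21 library compounds, delivered from DMSO stocks, were tested on p53RE-bla cells together with 0.5 mg/mL human liver microsomes and 0.5 mg/mL NADPH (final) over 16 h at 37 C; CellTiter-Glo luminescence served as the cytotoxicity measure.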

[9] = p53 small molecule agonists, cell-based qHTS assay with rat liver microsomes: qHTS cell viability counter screen (AID 1963580); also: nearly all actives have a fitted effect of over 45% in size
Outline: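 Viability is assessed in parallel with the p53 reporter read: HCT-116 p53RE-bla cells receive compounds plus rat microsomes and NADPH (0.5 mg/mL final apiece), incubate 16 h at 37 C, and then CellTiter-Glo luminescence is recorded.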

[10] = p53 small molecule agonists, cell-based qHTS assay: qHTS cell viability counter screen (AID 1963581); also: nearly all actives have a fitted effect of over 45% in size
Outline: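 p53RE-bla HCT-116 cells were exposed to compounds for 16 h at 37 C; after the beta-lactamase FRET read in the same wells, CellTiter-Glo was added and luminescence (intracellular ATP) read after 30 min at room temperature.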

[11] = p53 small molecule agonists, cell-based qHTS assay (AID 1963582; active = well fitted activation curve with a large enough effect in the signal ratio in the repeat runs, not every such curve was filed as active; the % refers to the signal ratio; also: potency is read from the fitted curve at half-maximal effect)
Outline: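 p53RE-bla beta-lactamase reporter cells rested 5 h at 37 C/5% CO2, then received compounds in DMSO by pin transfer and were incubated 16 h at 37 C. LiveBLAzer B/G FRET substrate was loaded for 2 h at room temperature before fluorescence reading.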

[12] = biological target: Beta-2 adrenergic receptor (Homo sapiens) (UniProt P07550); assay: Adrenergic beta2 receptor (ADRB2) small molecule antagonists, cell-based qHTS assay (AID 1963592); also: series mostly up to about 92 µM; nearly all actives have a fitted effect of over 50% in size
Outline: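 Cells (CHO, stable ADRB2 overexpression) incubated 18-20hr at 37C; compounds added from DMSO; agonist mix (1nM isoproterenol, 100uM IBMX, 25uM Ro-20-1724) added; 0.5hr RT; d2-cAMP and anti-cAMP-cryptate added; 1hr RT; 665/615 nm read.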

[13] = biological target: Beta-2 adrenergic receptor (Homo sapiens) (UniProt P07550); assay: Adrenergic beta2 receptor (ADRB2) small molecule agonists, cell-based qHTS assay (AID 1963593);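 also: CHO cells stably overexpressing human ADRB2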
Outline: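 CHO cells stably over-expressing ADRB2 were plated overnight at 37C, then dosed with compounds plus a stimulation mix containing 100uM IBMX and 25uM Ro-20-1724 for 0.5hr at room temperature. cAMP was measured by HTRF competition, 1hr.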

[14] = biological target: D(2) dopamine receptor (Homo sapiens) (UniProt P14416); assay: Dopamine D2 receptor (DRD2) small molecule agonists, cell-based qHTS assay (AID 1963594); also: nearly all actives have a fitted effect of over 35% in size
Outline: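 HEK293 cells stably expressing human DRD2, pre-treated with PDE inhibitor Ro20-1724 (0.1 mM final) and compound 10 min at room temperature, then stimulated with NKH477 (200nM […]) for 30 min. cAMP read by HTRF (665/620 nm).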

[15] = biological target: D(2) dopamine receptor (Homo sapiens) (UniProt P14416); assay: Dopamine D2 receptor (DRD2) small molecule antagonists, cell-based qHTS assay (AID 1963595; active = well fitted inhibition curve with a large enough effect in the signal ratio in the repeat runs, with a control signal flat; the % refers to the signal ratio)
Outline: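 Antagonist mode in DRD2-HEK293 cells: after compound addition with 0.1 mM Ro20-1724, cells received quinpirole (12 nM) and NKH477 (200 nM) for 30 min at room temperature; HTRF cAMP read after 1 h detection.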

[16] = biological target: 5-hydroxytryptamine receptor 2A (Homo sapiens) (UniProt P28223); assay: 5-hydroxytryptamine receptor 2A (HTR2A) small molecule agonists, cell-based qHTS assay (AID 1963587); also: nearly all actives have a fitted effect of over 30% in size
Outline: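 CHO cells stably expressing human HTR2A, plated 18 h, loaded with calcium dye 1 h at 37 C. Agonist mode: compounds added and intracellular calcium fluorescence recorded kinetically for 2 min at 1 sec intervals.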

[17] = biological target: Muscarinic acetylcholine receptor M1 (Homo sapiens) (UniProt P11229); assay: Cholinergic receptor muscarinic 1 (CHRM1) small molecule antagonists, cell-based qHTS assay (AID 1963588); also: nearly all actives have a fitted effect of over 40% in size
Outline: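 CHRM1-CHO calcium-flux assay, antagonist mode. Cells were seeded 18 h, dye-loaded 1 h at 37 C and given compound for 5 min at RT, then acetylcholine was added at 50nM. FDSS fluorescence was read 3 min; 15 concentrations, three runs.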

[18] = biological target: Muscarinic acetylcholine receptor M1 (Homo sapiens) (UniProt P11229); assay: Cholinergic receptor muscarinic 1 (CHRM1) small molecule agonists, cell-based qHTS assay (AID 1963589); also: nearly all actives have a fitted effect of over 35% in size
Outline: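 CHO cells stably expressing human CHRM1, seeded 18 h at 37 C/5% CO2, dye-loaded 1 h at 37 C, then given compound in agonist mode; intracellular calcium fluorescence read kinetically at 1 s intervals. Fifteen concentrations, three independent runs.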

[19] = cAMP Responsive Elements (CRE) small molecule agonists, cell-based qHTS assay (AID 1963590)
Outline: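 CRE-bla HEK 293T cells in DMEM with 10% dialyzed FBS, NEAA, pyruvate and 25 mM HEPES were plated 18 h at 37 C/5% CO2, then exposed to compounds in DMSO for 3 h before LiveBLAzer B/G FRET substrate addition.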

[20] = cAMP Responsive Elements (CRE) small molecule antagonists, cell-based qHTS assay (AID 1963591; active = well fitted inhibition curve with a large enough effect in the signal ratio in the repeat runs, not every such curve was filed as active; the % refers to the signal ratio)
Outline: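 CRE-bla HEK293T cells were plated 18 h at 37 °C/5% CO2, pinned with compound in DMSO, then stimulated with NKH477 at 0.25 uM final for 3 h. LiveBLAzer B/G FRET substrate was added and plates incubated 2 h at room temperature.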

Measured: Potency

Chain of D(2) dopamine receptor (Homo sapiens) (P14416 whole entry, looked up): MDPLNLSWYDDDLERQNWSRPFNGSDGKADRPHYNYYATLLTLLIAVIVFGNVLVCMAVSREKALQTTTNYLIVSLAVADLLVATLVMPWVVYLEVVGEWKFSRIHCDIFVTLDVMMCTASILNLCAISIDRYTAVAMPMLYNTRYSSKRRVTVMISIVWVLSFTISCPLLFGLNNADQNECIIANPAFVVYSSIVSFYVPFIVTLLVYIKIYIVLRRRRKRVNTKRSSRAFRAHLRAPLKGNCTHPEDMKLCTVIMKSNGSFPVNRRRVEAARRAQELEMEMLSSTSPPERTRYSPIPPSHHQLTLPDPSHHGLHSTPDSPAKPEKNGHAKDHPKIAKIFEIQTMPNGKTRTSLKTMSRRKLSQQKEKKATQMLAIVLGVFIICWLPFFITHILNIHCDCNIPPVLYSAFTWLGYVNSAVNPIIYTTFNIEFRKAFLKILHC
Chain of 5-hydroxytryptamine receptor 2A (Homo sapiens) (P28223 whole entry, looked up): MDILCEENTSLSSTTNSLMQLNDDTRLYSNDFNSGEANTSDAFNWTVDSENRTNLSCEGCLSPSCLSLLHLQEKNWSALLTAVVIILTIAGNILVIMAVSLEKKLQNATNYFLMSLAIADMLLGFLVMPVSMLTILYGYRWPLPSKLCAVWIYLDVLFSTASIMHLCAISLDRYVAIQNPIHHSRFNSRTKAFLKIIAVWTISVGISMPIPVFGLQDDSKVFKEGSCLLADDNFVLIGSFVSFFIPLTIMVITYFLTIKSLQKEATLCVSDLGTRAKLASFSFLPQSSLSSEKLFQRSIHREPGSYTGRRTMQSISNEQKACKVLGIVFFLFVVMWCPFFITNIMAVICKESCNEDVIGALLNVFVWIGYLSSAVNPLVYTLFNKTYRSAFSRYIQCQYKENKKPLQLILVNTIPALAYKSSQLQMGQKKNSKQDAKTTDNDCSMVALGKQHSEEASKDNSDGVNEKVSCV
Chain of Beta-2 adrenergic receptor (Homo sapiens) (P07550 whole entry, looked up): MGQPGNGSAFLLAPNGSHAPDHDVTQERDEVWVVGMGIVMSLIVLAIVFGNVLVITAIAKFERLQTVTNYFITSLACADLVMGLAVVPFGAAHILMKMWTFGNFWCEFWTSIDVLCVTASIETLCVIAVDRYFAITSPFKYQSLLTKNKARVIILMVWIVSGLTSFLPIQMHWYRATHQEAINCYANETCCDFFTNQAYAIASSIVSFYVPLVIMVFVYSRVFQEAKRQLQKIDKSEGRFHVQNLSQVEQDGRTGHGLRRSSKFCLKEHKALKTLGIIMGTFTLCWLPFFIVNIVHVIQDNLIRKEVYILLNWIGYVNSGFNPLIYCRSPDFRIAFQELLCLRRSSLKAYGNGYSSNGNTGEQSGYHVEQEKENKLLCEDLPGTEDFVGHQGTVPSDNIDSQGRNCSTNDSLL
Chain of Muscarinic acetylcholine receptor M1 (Homo sapiens) (P11229 whole entry, looked up): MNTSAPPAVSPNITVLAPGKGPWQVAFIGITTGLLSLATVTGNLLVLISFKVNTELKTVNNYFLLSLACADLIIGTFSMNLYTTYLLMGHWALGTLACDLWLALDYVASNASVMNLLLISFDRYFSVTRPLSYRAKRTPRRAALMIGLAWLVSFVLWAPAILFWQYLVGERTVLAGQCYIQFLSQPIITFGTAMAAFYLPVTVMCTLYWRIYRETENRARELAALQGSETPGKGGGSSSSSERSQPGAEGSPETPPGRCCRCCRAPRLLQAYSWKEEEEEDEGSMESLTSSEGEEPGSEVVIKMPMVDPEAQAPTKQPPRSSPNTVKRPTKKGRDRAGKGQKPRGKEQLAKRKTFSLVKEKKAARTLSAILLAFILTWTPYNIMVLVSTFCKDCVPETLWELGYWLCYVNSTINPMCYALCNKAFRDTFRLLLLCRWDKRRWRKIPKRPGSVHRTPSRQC
Chain of Gonadotropin-releasing hormone receptor (Homo sapiens) (P30968 whole entry, looked up): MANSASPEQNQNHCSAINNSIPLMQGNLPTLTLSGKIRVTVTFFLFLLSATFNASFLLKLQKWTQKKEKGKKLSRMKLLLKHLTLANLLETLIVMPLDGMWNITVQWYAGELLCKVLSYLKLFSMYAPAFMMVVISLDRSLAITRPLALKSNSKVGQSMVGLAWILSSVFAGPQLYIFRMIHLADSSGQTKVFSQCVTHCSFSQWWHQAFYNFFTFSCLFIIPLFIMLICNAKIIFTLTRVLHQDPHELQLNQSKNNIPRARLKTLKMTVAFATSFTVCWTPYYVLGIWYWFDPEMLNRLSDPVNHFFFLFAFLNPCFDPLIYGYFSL
Chain of KiSS-1 receptor (Homo sapiens) (Q969F8 whole entry, looked up): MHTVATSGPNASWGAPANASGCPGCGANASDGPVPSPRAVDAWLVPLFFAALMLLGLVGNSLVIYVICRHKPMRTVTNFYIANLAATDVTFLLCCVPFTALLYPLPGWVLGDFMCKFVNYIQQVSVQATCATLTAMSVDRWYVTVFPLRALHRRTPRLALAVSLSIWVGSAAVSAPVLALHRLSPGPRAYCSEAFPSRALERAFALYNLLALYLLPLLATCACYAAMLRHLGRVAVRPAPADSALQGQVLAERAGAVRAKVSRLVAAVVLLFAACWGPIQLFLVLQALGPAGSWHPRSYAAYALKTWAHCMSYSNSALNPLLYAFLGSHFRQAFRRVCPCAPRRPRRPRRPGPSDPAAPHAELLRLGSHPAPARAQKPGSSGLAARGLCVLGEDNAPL

CC(C)(C)NC(=O)[C@H]1CC[C@H]2[C@@H]3CC[C@H]4NC(=O)C=C[C@]4(C)[C@H]3CC[C@]12C
inactive: [1] | [2] | [3] | [4] | [5] | [6] | [7] | [8] | [9] | [10] | [11] | [12] | [13] | [14] | [15]

COCC(C)O (centres undefined)
inactive: [1] | [2] | [3] | [4] | [5] | [6] | [7] | [8] | [9] | [10] | [16] | [17] | [18] | [19] | [20] | [12] | [13] | [14] | [15]

Cc1ccc(N)c(S(=O)(=O)O)c1
inactive: [1] | [2] | [3] | [4] | [5] | [6] | [7] | [8] | [9] | [10] | [16] | [17] | [18] | [20] | [12] | [14] | [15]

CS(=O)(=O)c1ccc([C@@H](O)[C@@H](CO)NC(=O)C(Cl)Cl)cc1
inactive: [1] | [2] | [3] | [4] | [5] | [6] | [7] | [8] | [9] | [10] | [11] | [19] | [20] | [12] | [14] | [15]

COC(=O)C(C)Oc1ccc(Oc2ncc(C(F)(F)F)cc2Cl)cc1 (centres undefined)
inactive: [1] | [2] | [3] | [4] | [5] | [6] | [7] | [8] | [9] | [10] | [16] | [17] | [18] | [19] | [12] | [14] | [15]

CCN(CC)CCOC(=O)c1ccc(N)cc1
inactive: [1] | [2] | [3] | [4] | [5] | [6] | [7] | [8] | [9] | [10] | [11] | [20] | [12] | [14] | [15]

CC(=O)O[C@]1(C(C)=O)CC[C@H]2[C@@H]3C[C@H](C)C4=CC(=O)CC[C@]4(C)[C@H]3CC[C@@]21C
inactive: [1] | [2] | [3] | [4] | [5] | [6] | [7] | [8] | [9] | [10] | [11] | [12] | [13] | [14] | [15]

COc1ccc(O)cc1
inactive: [1] | [2] | [3] | [4] | [5] | [6] | [7] | [8] | [9] | [10] | [16] | [17] | [18] | [19] | [20] | [12] | [14] | [15]

O=[N+]([O-])c1cc(C(F)(F)F)ccc1Cl
inactive: [1] | [2] | [3] | [4] | [5] | [6] | [7] | [8] | [9] | [10] | [16] | [17] | [18] | [19] | [20] | [12] | [13] | [14] | [15]

CN(C)C=O
inactive: [1] | [2] | [3] | [4] | [5] | [6] | [7] | [8] | [9] | [10] | [11] | [19] | [20] | [13] | [14] | [15]

O=C1O[C@H](CO)[C@@H](O)[C@H](O)[C@H]1O
inactive: [1] | [2] | [3] | [4] | [5] | [6] | [7] | [8] | [9] | [10] | [16] | [17] | [18] | [19] | [20] | [12] | [13] | [14] | [15]

CC(=O)Nc1cccc(O)c1
inactive: [1] | [2] | [3] | [4] | [5] | [6] | [7] | [8] | [9] | [10] | [11] | [20] | [12] | [14] | [15]

CC1(C)O[C@@H]2C[C@H]3[C@@H]4CCC5=CC(=O)C=C[C@]5(C)[C@@]4(F)[C@@H](O)C[C@]3(C)[C@]2(C(=O)CO)O1
inactive: [1] | [2] | [3] | [4] | [5] | [6] | [7] | [8] | [9] | [10] | [11] | [19] | [20] | [12] | [14] | [15]

CC(=O)O[C@]1(C(C)=O)CC[C@H]2[C@@H]3C=C(Cl)C4=CC(=O)CC[C@]4(C)[C@H]3CC[C@@]21C
68.5 µM (active) and inactive: [2]
inactive: [1] | [3] | [4] | [5] | [6] | [7] | [8] | [9] | [10] | [11] | [12] | [13] | [14] | [15]

C#C[C@]1(O)CC[C@H]2[C@@H]3CCc4cc(O)ccc4[C@H]3CC[C@@]21C
inactive: [1] | [2] | [3] | [4] | [5] | [6] | [7] | [8] | [9] | [10] | [12] | [13] | [14] | [15]
active: [11] 16.1 µM

CCOC(=O)c1ccc(O)cc1
inactive: [1] | [2] | [3] | [4] | [5] | [6] | [7] | [8] | [9] | [10] | [16] | [17] | [18] | [19] | [20] | [12] | [15]

Reference: PubChem BioAssay (Tox21)
